HepG2 viability – qHTS for Inhibitors of TGF-b: Cytotox Counterscreen; HepG2 CAGA-GFP viability, ATP luminescence, 18 h; 410,000 tested, 0.76% active; AID 588856, 2011; Potency, µM (top dose mostly 46.1 µM), actives largely listed as cytotoxic
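CellTiter-Glo luminescence gave cytotoxicity after 18 hours at 37 degrees C. The cells were HepG2 CAGA-GFP in 1% FBS DMEM, stimulated with 500 pg/mL TGF-beta after compound addition. %Activity was normalised to no-cell wells (complete cell-killing) and DMSO (no toxicity), and curves were fitted and classified.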
TDP1 inh – qHTS Assay for Inhibitors of Tyrosyl-DNA Phosphodiesterase (TDP1); Tyrosyl-DNA phosphodiesterase 1 (Homo sapiens), Q9NUW8; recombinant TDP1, AlphaScreen DNA substrate cleavage; Potency, µM (titrated, usually from 130 µM), usual class: inhibitors; 350,000 tested, 0.28% active; note: nearly all actives have a fitted effect of over 40% in size
Target sequence (Q9NUW8 whole entry, looked up): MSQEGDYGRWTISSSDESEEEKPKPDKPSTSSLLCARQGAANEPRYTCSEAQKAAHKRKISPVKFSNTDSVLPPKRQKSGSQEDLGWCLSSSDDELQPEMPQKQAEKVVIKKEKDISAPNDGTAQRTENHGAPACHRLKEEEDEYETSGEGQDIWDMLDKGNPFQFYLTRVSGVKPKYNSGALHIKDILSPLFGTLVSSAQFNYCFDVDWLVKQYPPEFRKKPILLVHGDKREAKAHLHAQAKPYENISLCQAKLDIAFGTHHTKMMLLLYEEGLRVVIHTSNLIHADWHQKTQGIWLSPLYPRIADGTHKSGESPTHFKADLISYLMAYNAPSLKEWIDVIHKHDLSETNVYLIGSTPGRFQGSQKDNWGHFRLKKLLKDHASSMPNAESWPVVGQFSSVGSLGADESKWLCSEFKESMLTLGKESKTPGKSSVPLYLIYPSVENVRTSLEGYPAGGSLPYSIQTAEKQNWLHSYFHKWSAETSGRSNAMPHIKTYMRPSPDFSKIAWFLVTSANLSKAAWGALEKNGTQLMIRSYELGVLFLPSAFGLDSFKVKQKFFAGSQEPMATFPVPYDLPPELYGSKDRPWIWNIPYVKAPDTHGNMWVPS
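Steps: enzyme plus compound, 15 min RT; add biotin/phosphotyrosine-FITC oligonucleotide (15 nM final), react 5 min; add donor/acceptor beads (10 ug/ml final), 10 min; read AlphaScreen. Tdp1 at 1 nM final.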
TGFb inhibitor – qHTS for Inhibitors of TGF-b. HepG2 CAGA-GFP TGF-b/SMAD3 reporter, GFP fluorescence, 18 h; TGF-beta stimulated, 500 pg/mL final. Potency, µM (titrated, usually from 46.1 µM), actives largely listed as inhibitors. 410,000 tested, 1.2% active; note: nearly all actives have a fitted effect of over 65% in size
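Cell-based qHTS in HEPG2 carrying a CAGA-GFP Smad reporter; compounds added before 500 pg/mL final TGF-beta, 18 h incubation at 37 degrees C, GFP fluorescence quantified per cell by imaging cytometry.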
TDP1 cell CPT – qHTS for Inhibitors of human tyrosyl-DNA phosphodiesterase 1 (TDP1): qHTS in cells in presence of CPT; chicken DT40 Tdp1-/-;hTDP1 cells + 20 nM CPT, ATP luminescence, 48 h; AID 686979, 2013; Potency, µM (top dose mostly 46.2 µM), actives largely listed as inhibitors; 420,000 tested, 12% active; note: nearly all actives have a fitted effect of over 55% in size
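Chicken DT40 Tdp1-/- cells complemented with human TDP1, 400 cells/well, exposed to compounds plus 20 nM camptothecin for at least 48 h at 37 C; viability read as ATP content by CellTiter-Glo luminescence.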
DT40 TDP1 no CPT – qHTS for Inhibitors of human tyrosyl-DNA phosphodiesterase 1 (TDP1): qHTS in cells in absence of CPT; DT40 Tdp1-/- hTDP1 cells, no CPT, ATP luminescence, 48 h; Potency, µM (highest dose often 46.2 µM), actives largely listed as inhibitors; 420,000 tested, 15% active; AID 686978, 2013; note: nearly all actives have a fitted effect of over 55% in size
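Cells were dispensed at 400 per well, compounds added by pin tool, plates incubated ≥48 hr at 37 °C, then CellTiter-Glo added for 30 min at room temperature before luminescence reading. Line: DT40 Tdp1-/- complemented with hTDP1; camptothecin omitted.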
IL1B secr inh – qHTS for Inhibitors of Inflammasome Signaling: IL-1-beta AlphaLISA Primary Screen; AID 743279, 2014; THP-1 LPS/ATP IL-1B secretion, AlphaLISA, 16 h; active compounds read low; 360,000 tested, 4.7% active; activity change, % at 57.5 µM; in the data active = activity change below about -50%; inconclusive = mostly about -30% to -49%
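THP-1 cells pretreated 1 hr with compounds (up to 57.5 uM final), then stimulated with LPS (250 ng/mL final) plus ATP (1.25 mM final); secreted IL-1B measured by AlphaLISA after 16 hr, decreased signal indicating inhibition.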
Hits are given with their value; n = inactive; u = inconclusive; x = no result shown; [ ] = remark or other dose. Hits are enriched below; roughly 19% of the tested compounds scored in any of these assays. Unless noted, calls come from the whole dose curve; as a rule, active = well fitted curve in the direction sought with a large enough effect; inconclusive = small, poorly fitted or top-dose-only effect, or another doubt; inactive = no such curve, though single readings can be large; an effect the other way counts as inactive or inconclusive.

SMILES	HepG2 viability	TDP1 inh	TGFb inhibitor	TDP1 cell CPT	DT40 TDP1 no CPT	IL1B secr inh
CCOc1ccc(-c2cc3nc(C4CCN(C(=O)OC(C)(C)C)CC4)c(C(=O)Nc4cccc(Cl)c4C)cn3n2)cc1	n	n	n	18µM	15µM	x
Cc1ccc2c(c1)/C(=C/c1ccccc1C)C(=O)N2	n	x	n	n	u	-100
O=C(Nc1ccc2ccccc2n1)c1ccccc1Cl	n	x	n	u	u	n
CCOc1ccc(-c2cc3nc(C4CCN(C(=O)OC(C)(C)C)CC4)c(C(=O)O)cn3n2)cc1	n	n	n	u	u	n
CC1CCC(CN2C(Nc3ccccc3)=NC[C@@H]2Cc2ccccc2)CC1 (some centres undefined)	n	n	n	u	7.31µM	n
CC(C)C[C@H](NC(=O)c1[nH]cnc1C(=O)N[C@@H](C)c1ccccc1)C(=O)OC(C)(C)C	n	n	u	u	u	n
COc1ccc(C(=O)NCC(=O)N2CCN(c3ccc(Cl)cc3)CC2)cc1	n	x	n	n	u	n
C[C@H]1CN([C@@H](C)CO)S(=O)(=O)c2ccc(Br)cc2O[C@@H]1CN(C)C(=O)Nc1ccc2c(c1)OCO2	n	x	n	n	n	n
CCCNC(=S)N1CCN(c2nc(-c3cccc(OC)c3)cs2)CC1	n	x	n	u	u	-59
CC(C)C(NC(=O)c1ccccc1F)C(=O)NCCCn1ccnc1 (centres undefined)	n	n	n	n	n	n
Cc1cn2c(=O)cc(COc3ccc(C(C)(C)C)cc3)nc2s1	n	n	n	n	n	x
CCOC(=O)c1ccc(NC(=S)N(CCCN2CCN(CC)CC2)Cc2ccco2)cc1	n	n	n	n	n	n
CC1=C(C(=O)OCC2CCCO2)C(c2cccc(C(F)(F)F)c2)C2=C(CC(c3ccco3)CC2=O)N1 (centres undefined)	n	n	u	u	u	-53.1
COc1c(Cl)cnn(-c2ccccc2)c1=O	n	n	n	n	n	-75.0
CCOC(=O)CSc1nc2cc(S(=O)(=O)N3CCOCC3)ccc2n1CC	n	n	n	n	n	-90
CC12CN3CC(c4ccccc4)(CN(C1)C3c1ccc(O)cc1)C2=O (centres undefined)	n	n	u	n	u	x
O=c1[nH]c(CSc2nnc(-c3ccccc3)n2C2CCCCC2)nc2ccccc12	n	n	n	u	20.6µM	n
CC(C)c1ccc(N(C(=O)c2cc3ccccc3oc2=O)C2C=CS(=O)(=O)C2)cc1 (centres undefined)	n	n	n	u	13µM	n
CCOc1ccc(-n2c(CCc3ccccc3)n[nH]c2=S)cc1	n	n	n	u	u	n
COc1ccc(-c2nc3scc(CCNS(=O)(=O)c4ccc(Oc5ccccc5)cc4)n3n2)cc1OC	n	n	n	u	u	x
COc1cccc(CNC(=O)Cn2c(SCC(=O)Nc3ccc(F)cc3)nc3ccccc32)c1	n	n	u	u	u	x
COC(=O)c1ccc(C(=O)NC2CCCc3c2cnn3-c2ccccc2F)nc1 (centres undefined)	n	n	n	5.17µM	2.91µM	n
COc1c(Cl)cnn(-c2ccc(Cl)c(Cl)c2)c1=O	n	n	n	n	n	-97.5
CC(C)COc1ccc(C(=O)N(Cc2ccc(N(C)C)cc2)Cc2ccco2)cc1	n	n	x	18.4µM	14.6µM	x
CCCCCCCCN1C(=O)[C@H](CC(=O)N2CCC(c3ccccc3)CC2)C[C@@]2(C(=O)OC)CC(C)(C)CC=C12	x	x	x	u	16µM	n
SMILES	HepG2 viability	TDP1 inh	TGFb inhibitor	TDP1 cell CPT	DT40 TDP1 no CPT	IL1B secr inh
COc1ccc(NC(=S)N(CCCN2CCC(C)CC2)Cc2cccs2)cc1	n	n	u	n	u	-51.3
Cc1sc2ncnc(N3CCC(C(=O)NCC(=O)Nc4ccc(F)c(F)c4)CC3)c2c1C	n	n	u	u	u	-78.9
CC(c1ccccc1)N(CC(=O)NC1CCCCC1)S(=O)(=O)c1cccc(C(F)(F)F)c1 (centres undefined)	n	n	u	u	16.4µM	-62.3
COC(=O)C12CC3(CCC4C5C(C(OCc6ccccc6)C41)C52)OCCO3 (centres undefined)	x	n[21 µM]	x	x	x	x
Cn1nc(C(C)(C)C)cc1C(=O)N1CCCCC1c1cc(C(=O)NCc2ccccc2)no1 (centres undefined)	n	x	n	10µM	10µM	n
CCOc1ccccc1NC(C)C(=O)Nc1cc(C(F)(F)F)ccc1N1CCOCC1 (centres undefined)	n	n	u	u	18.4µM	n
COCCn1c(=O)c(-c2ccccc2)nc2cnc(N3CCNCC3)nc21	x	x	x	n	n	x
COC(=O)NC(c1ccco1)C(C(C)=O)C(=O)OC (centres undefined)	x	n[21 µM]	x	x	x	x
Cc1ccccc1CN1CCN(CC(=O)NCCCN2CCN(c3ccc(F)cc3)CC2)C1=O	n	n	n	16.4µM	13µM	u
CN(C)Cc1csc(NC(=O)Nc2cccc(Cl)c2)n1	n	x	u	26µM	18µM	u
CCOc1ccccc1NC(=O)c1cc(-c2cc(OC)c(OC)c(OC)c2)nc2ccccc12	n	n	n	10µM	7.3µM	n
CCCCN1C(=O)/C(=C/C=C2\SCCN2C)SC1=S	n	n	n	u	n	-50
COC(=O)c1sc(NC(=O)COc2c(C)cccc2C)nc1C	n	n	n	n	11.6µM	n
COc1ccc(NC(=O)CC2Oc3ccc(C)cc3NC2=O)cc1Cl (centres undefined)	n	n	n	n	n	x
CCc1ccc(-n2c(=O)c3cccnc3n2CC(=O)NCc2ccc(F)cc2)cc1	n	n	n	u	u	x
COC(=O)c1cc(OC)c(OC)cc1NC(=O)c1ccc2c(c1)CCN2S(C)(=O)=O	n	n	n	n	n	x
CCNC(=S)N(Cc1ccco1)Cc1cc2cc3c(cc2[nH]c1=O)OCCO3	n	n	n	u	u	n
O=C1CCC(C(=O)N2CCc3ccccc3C2)CN1CCCN1CCOCC1 (centres undefined)	n	n	n	n	n	n
COc1ccccc1NC(=O)NNC(=O)c1ccc2ccccc2c1O	n	n	n	n	n	n
CC(=O)Nc1c(O)[nH]c2ccccc12	n	n	n	n	n	n

Assay outcomes deposited in PubChem BioAssay by National Center for Advancing Translational Sciences (NCATS).
